In the library only some 1.4% were active in any assay of this set; here they are far more common.
Nrf2 activator: activates Nrf2 signaling; AREc32 ARE-luciferase reporter (MCF7-derived line), luminescence, 24 h; Potency, µM (titrated, usually from 46.1 µM), usual class: activators; 410,000 compounds, 0.31% hits; AID 624171; further: nearly all actives have a fitted effect of over 65% in size
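Luminescent ARE reporter assay in AREc32_Fluc cells: overnight plating at 37 deg C, 24 hr compound incubation, Steady-Glo added, 30 min RT before reading.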
BRCA1 expr act: BRCA1 expression activation. MCF7-BRCA1-FFLuc reporter, luminescence, 48 h; response scale: scaled: vehicle 0%, 10 µM genistein 100%. Potency, µM (doses to about 46.1 µM), hits mostly activators. 380,000 compounds, 1.1% hits; further: nearly all actives have a fitted effect of over 80% in size
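MCF7 cells carrying a BRCA1-firefly luciferase reporter (2000 cells/well, phenol-red free MEM) were attached for 2 h at 37 °C, then given compounds for 48 h. Luminescence was read 15 min after luciferase reagent; activity normalized to genistein (10 microM) and DMSO.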
Chronic BCR inh: chronic active BCR signaling inhibition | ABC-DLBCL IkBa-CBG/CBR reporter, luminescence ratio, 4 h | Potency, µM (doses to about 46.1 µM), hits mostly inhibitors | 340,000 compounds, 0.05% hits | AID 493014; active means well fitted inhibition curve with a large enough effect in the signal ratio, with a control signal flat, not every such curve was filed as active; inconclusive means small, poorly fitted or top-dose-only effect, or effect the other way, or a change in a side signal; the % refers to the signal ratio
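Concentration-response series (up to 46 uM) were applied to TMD8 dual-reporter cells for 4 h at 37C with doxycycline. Green/red ratio, after filter-overlap correction, defined %Activity; red signal alone was normalised to basal cells and zero luminescence.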
N370S GC: N370S glucocerebrosidase modulation, Gaucher chaperone candidate | Potency, µM (top dose mostly 59.4 µM), usual class: inhibitors | N370S GC spleen homogenate, 4MU-glucoside fluorescence | 330,000 compounds, 0.092% hits | P04062 | AID 2101
Integrin act MD: activators of alpha7 integrin expression for muscular dystrophy. alpha7betagal myoblasts, beta-gal FDG fluorescence, 48 h. 350,000 compounds, 0.064% hits. Potency, µM (doses to about 38.3 µM), hits mostly activators. AID 624291; further: nearly all actives have a fitted effect of over 60% in size
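Alpha7betagal+/- myoblasts (passage 13) were plated 16-24 hr, then exposed to compounds (1:260 dilution of DMSO stock) for 48 hours at 37C. After MPER lysis, β-galactosidase reporter activity was read as FDG fluorescence (ex 480/em 540) after 30 minutes.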
IL-2 act: activates IL-2 in a cell-based reporter assay; IL-2 activation reporter assay, cell-based qHTS; stimulated with anti-CD3/CD4/CD28 beads; in transgenic mouse T cells; activation, % (series mostly up to about 46 µM); 360,000 compounds, 0.065% hits; in the data active means activation above about 50%; inconclusive means mostly about 30% to 49%
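Quantitative HTS in unstimulated transgenic mouse T cells, with memory T cells as non-tolerant control and PMA/ionomycin as tolerance-bypass control. Compound pretreatment lasted 60 minutes before 18 h bead stimulation; EGFP/DsRed fluorescence read.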
Hits are given with their value; . = inactive; ? = inconclusive; / = no result given; [ ] = another dose, or the depositor's remark. Unless noted, the call rests on the fitted dose curve; in most records, active means well fitted curve in the direction sought with a large enough effect; inconclusive means small, poorly fitted or top-dose-only effect, or another doubt; inactive means no such curve, though single readings can be large; an effect the other way counts as inactive or inconclusive.

SMILES	Nrf2 activator	BRCA1 expr act	Chronic BCR inh	N370S GC	Integrin act MD	IL-2 act
CC(C)CCNC(=O)c1ccc(-c2ccccc2)cc1	/	/	?	.	/	/
CCc1nnc(NC(=O)CSc2ccc(-c3ccc(C)cc3)nn2)s1	.	11.2µM	.	.	.	.
O=C(NCC1CC1)c1ccc2c3n(nc2c1)-c1ccc(Cl)cc1CO3	.	2.5µM	/	/	.	.
Cc1ccc2c(c1)COc1c3ccc(C(=O)N4CCOCC4)cc3nn1-2	.	4.5µM	.	.	.	.
Nc1c(C(=O)N/N=C/c2cccnc2)oc2nc(-c3ccccc3)cc(-c3ccco3)c12	.	.	?	.	.	318
NC(=O)c1ccccc1OCC(=O)Nc1ccc2c(c1)OCCO2	.	3.5µM	.	.	.	.
COc1ccc(-c2cc(C(F)(F)F)n3nc(C(N)=O)cc3n2)cc1	.	.	/	/	.	.
CC(=O)N(C)c1ccc(N=NC2C(=O)N(C(N)=S)N=C2C)cc1 (centres undefined)	.	4µM	.	.	.	.
Cc1ccc(C(=O)Nc2cc(Cl)ccc2-n2cncn2)o1	.	.	.	.	.	.
Cc1ccc(C(=O)N/N=C/c2ccc(-c3ccc(Br)cc3[N+](=O)[O-])o2)o1	7.9µM	.	.	.	.	.
COc1cccc(C=NN2CCCCCC2)c1OC	.	11µM	/	/	.	.
Cc1cccc(Nc2ccc([N+](=O)[O-])cn2)c1	.	11.2µM	.	.	?	.
Fc1c(F)c(F)c(N/N=C/c2c[nH]c3ccccc23)c(F)c1F	13µM	.	?	.	.	.
Cc1ccc(-c2nc3ncccc3n2O)cc1	.	.	.	.	.	.
O=C(CCc1nc(-c2cccs2)no1)Nc1ccccc1[N+](=O)[O-]	.	/	/	/	/	/
Fc1ccc(Cc2cn3cc(-c4ccc(Cl)cc4)nc3s2)cc1	.	0.89µM	/	/	/	/
CCN(CC(=O)Nc1ccc(NC(C)=O)cc1)C(=O)/C=C/c1c(C)nn(-c2ccc(F)cc2)c1C	.	.	.	.	.	.
COc1ccc(-c2cc3ccc(O)cc3oc2=O)cc1	.	?	.	?	.	.
Cc1c(C(=O)Nc2cccc(C(F)(F)F)c2)sc2nc3n(c(=O)c12)CCC3	.	/	/	/	/	/
CC(=O)N/C(=C/c1ccccc1)c1ccncc1	/	.	/	/	/	/
CCCCCCCCCOC(=O)CNc1nc(C#N)nc(NCC(=O)OCCCCCCCCC)n1	/	.	/	/	/	/
COc1cc(NC(=O)C(Cc2ccccc2)NS(=O)(=O)c2cccs2)cc(OC)c1 (centres undefined)	.	.	/	/	/	/
CN(C(=O)c1cc(-c2ccccc2)on1)C1CCCCC1	.	1.6µM	?	.	.	.
COc1ccccc1NC(=O)N1CCN(c2ccnc3cc(Cl)ccc23)CC1	.	.	?	.	.	.
Cc1ccc(OCCOc2ccc(Br)cc2)c([N+](=O)[O-])n1	.	3.2µM	.	.	.	.
SMILES	Nrf2 activator	BRCA1 expr act	Chronic BCR inh	N370S GC	Integrin act MD	IL-2 act
Cc1ccc(Nc2nc(Nc3ccc(Cl)cc3)nc(N3CCOCC3)n2)cc1	/	.	/	/	/	/
O=C(Nc1ncnc2sc3c(c12)CCC3)c1ccco1	0.79µM	.	.	.	.	.
OCCNc1nc(Nc2ccccc2)nc(Nc2ccccc2)n1	.	.	.	11µM	.	.
CCOc1ccc(NC(=O)Cn2nnc(C(=O)NCCc3ccc(OC)c(OC)c3)c2N)cc1	.	.	.	.	.	.
CCOC(=O)C(=Cc1ccc(OCc2ccc([N+](=O)[O-])cc2)c(OC)c1)C(=O)OCC	?	.	.	.	.	.
Cc1ccc(C)c(NC(=S)Nc2ncccc2C)c1	.	7.94µM	?	.	.	.
Cc1ccc2[nH]c(=O)c(CN(C(=O)c3cccc(Cl)c3)C(C)(C)C)cc2c1	.	/	/	/	/	/
CNc1cnc(-c2ccc(F)c(F)c2F)cn1	.	?	/	/	/	.
O=C(Cc1ccc(Br)cc1)c1ccc(O)cc1O	.	11µM	?	.	.	.
CCN(CC(=O)Nc1c(F)cccc1F)C(=O)c1ccc(Cl)c(S(=O)(=O)N2CCCCC2)c1	.	.	.	.	.	.
O=C1NN(c2ccc(Cl)cc2)C(=O)/C1=C\c1ccc(-c2cccc(C(=O)O)c2)o1	.	8.9µM	.	.	.	.
CNC(=O)c1c(Cl)cnn1-c1ccc(F)cc1	.[9.22 µM]	.	?	.	.	.

From PubChem
